Data taken from PubChem BioAssay (NCATS).
Results filed as inconclusive are left out. The source made the active and inactive calls. The call rests on the fitted dose curve; in most records, active means well fitted curve in the direction sought with a large enough effect; inconclusive means small, poorly fitted or top-dose-only effect, or another doubt; inactive means no such curve, though single readings can be large; an effect the other way counts as inactive or inconclusive.

Tests used:
[1] = qHTS of pediatric cancer cell lines to identify multiple opportunities for drug repurposing: Primary screen for TC32 cells (AID 1347089); further: nearly all actives have a fitted effect of over 60% in size
How it was run: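 Luminescent ATP read-out (CellTiter-Glo) of metabolically active TC32 cells after 48 h exposure. Concentration-response curves came from 11-point (MIPE, 0.78 nM–46 µM) or 8-point (NPC, 0.59 nM–46 µM) primary titrations; follow-up used 11 points.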

[2] = qHTS of pediatric cancer cell lines to identify multiple opportunities for drug repurposing: Primary screen for SK-N-MC cells (AID 1347093)
How it was run: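 Metabolically active cells were quantified by ATP-dependent luminescence (CellTiter-Glo, 15 min at room temperature) following 48 h treatment. Cells had been plated at 500-1,000 per well and settled for 5 h beforehand.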

[3] = qHTS of pediatric cancer cell lines to identify multiple opportunities for drug repurposing: Primary screen for NB-EBc1 cells (AID 1347095)
How it was run: (§1)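 Cells plated at 500-1,000/well in growth medium, compounds added after 5 h. MIPE tested at 11 points (from 0.78 nM), NPC at 8 points (from 0.59 nM). CellTiter-Glo luminescence after 48 h; concentration-response curves from primary screen.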

[4] = qHTS of pediatric cancer cell lines to identify multiple opportunities for drug repurposing: Primary screen for U-2 OS cells (AID 1347096); further: nearly all actives have a fitted effect of over 50% in size
How it was run: (§2)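 Cells (500-1,000/well) in growth media were settled 5 h at 37 degrees C, then given compounds for 48 h. Viability was read as CellTiter-Glo luminescence. Primary runs used MIPE at 11 points (0.78 nM-46 µM) and NPC at 8 points (0.59 nM-46 µM); follow-ups used 11 points.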

[5] = qHTS of pediatric cancer cell lines to identify multiple opportunities for drug repurposing: Primary screen for Saos-2 cells (AID 1347097); further: nearly all actives have a fitted effect of over 40% in size
How it was run: as §1

[6] = qHTS of pediatric cancer cell lines to identify multiple opportunities for drug repurposing: Primary screen for SK-N-SH cells (AID 1347098); further: nearly all actives have a fitted effect of over 65% in size
How it was run: (§3)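 Cells (500-1,000/well) rested 5 h, then received compounds for 48 h; metabolically active cells were measured by CellTiter-Glo luminescence. Final concentrations spanned up to 46 µM (MIPE, 11-point) or 0.59 nM-46 µM (NPC, 8-point) in primary screens, 11-point in follow-ups.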

[7] = qHTS of pediatric cancer cell lines to identify multiple opportunities for drug repurposing: Primary screen for NB1643 cells (AID 1347099); further: nearly all actives have a fitted effect of over 50% in size
How it was run: as §1

[8] = qHTS of pediatric cancer cell lines to identify multiple opportunities for drug repurposing: Primary screen for LAN-5 cells (AID 1347100)
How it was run: as §2

[9] = qHTS of pediatric cancer cell lines to identify multiple opportunities for drug repurposing: Primary screen for Rh18 cells (AID 1347102); further: nearly all actives have a fitted effect of over 65% in size
How it was run: as §2

[10] = qHTS of pediatric cancer cell lines to identify multiple opportunities for drug repurposing: Primary screen for OHS-50 cells (AID 1347103); further: nearly all actives have a fitted effect of over 40% in size
How it was run: as §3

[11] = qHTS of pediatric cancer cell lines to identify multiple opportunities for drug repurposing: Primary screen for MG 63 (6-TG R) cells (AID 1347105); further: nearly all actives have a fitted effect of over 50% in size
How it was run: as §1

[12] = qHTS of pediatric cancer cell lines to identify multiple opportunities for drug repurposing: Primary screen for control Hh wild type fibroblast cells (AID 1347106); further: nearly all actives have a fitted effect of over 55% in size
How it was run: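 Viability after 48 h compound treatment at 37C, 500-1,000 cells/well, read as ATP luminescence with CellTiter-Glo. Primary screens used 11-point (MIPE, 0.78 nM-46 µM) or 8-point (NPC, 0.59 nM-46 µM) final concentrations; follow-up screens used 11-point dilutions.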

[13] = qHTS of pediatric cancer cell lines to identify multiple opportunities for drug repurposing: Primary screen for BT-37 cells (AID 1347094)
How it was run: as §1

[14] = qHTS of pediatric cancer cell lines to identify multiple opportunities for drug repurposing: Primary screen for BT-12 cells (AID 1347101); further: nearly all actives have a fitted effect of over 25% in size
How it was run: as §3

[15] = qHTS of pediatric cancer cell lines to identify multiple opportunities for drug repurposing: Primary screen for RD cells (AID 1347104); further: nearly all actives have a fitted effect of over 55% in size
How it was run: as §1

[16] = qHTS of pediatric cancer cell lines to identify multiple opportunities for drug repurposing: Primary screen for A673 cells (AID 1347092); further: nearly all actives have a fitted effect of over 45% in size
How it was run: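 Cell viability of A673 measured by CellTiter-Glo ATP luminescence after 48 hours compound exposure. Dilution series spanned 0.78 nM to 46 µM (MIPE, 11-point) or 0.59 nM to 46 µM (NPC, 8-point); bortezomib 2.3 uM positive control.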

[17] = qHTS of pediatric cancer cell lines to identify multiple opportunities for drug repurposing: Primary screen for DAOY cells (AID 1347090); further: nearly all actives have a fitted effect of over 55% in size
How it was run: (§4)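 Eight- or eleven-point concentration series, 48 h treatment at 37 degrees C in growth media; readout CellTiter-Glo luminescence. Potency and efficacy were taken from the concentration-response curves.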

[18] = qHTS of pediatric cancer cell lines to identify multiple opportunities for drug repurposing: Primary screen for SJ-GBM2 cells (AID 1347091)
How it was run: as §4
Potency means the concentration at half of the fitted maximal effect.

| Structure (SMILES) | Potency [1] | Potency [2] | Potency [3] | Potency [4] | Potency [5] | Potency [6] | Potency [7] | Potency [8] | Potency [9] | Potency [10] | Potency [11] | Potency [12] | Potency [13] | Potency [14] | Potency [15] | Potency [16] | Potency [17] | Potency [18] |
| --- | --- | --- | --- | --- | --- | --- | --- | --- | --- | --- | --- | --- | --- | --- | --- | --- | --- | --- |
| CNC(=O)c1c(F)cccc1Nc1nc(Nc2cc3c(cc2OC)CCN3C(=O)CN(C)C)nc2[nH]ccc12 | 5.87 µM (active) | 0.0148 µM (active) | 0.332 µM (active) | inactive | 2.09 µM (active) | 8.57 µM (active) | 0.132 µM (active) | 0.0526 µM (active) | 8.33 µM (active) | 0.344 µM (active) | 18.7 µM (active) | inactive |  |  |  |  |  |  |
| Cc1ccc(NC(=O)C2(c3ccc4c(c3)OC(F)(F)O4)CC2)nc1-c1cccc(C(=O)O)c1 | 0.234 µM (active) | 0.0469 µM (active) | 0.0662 µM (active) |  | 0.148 µM (active) | 0.136 µM (active) | 0.0332 µM (active) | 0.0833 µM (active) | 0.833 µM (active) | 0.0544 µM (active) | 0.148 µM (active) | 11.8 µM (active) | 0.0385 µM (active) | 0.122 µM (active) | 0.0743 µM (active) |  |  |  |
| CC[C@H](CO)Nc1nc(NCc2ccccc2)c2ncn(C(C)C)c2n1 | inactive |  |  | inactive |  |  | inactive | 20.9 µM (active) | inactive |  | inactive |  | 27.3 µM (active) |  |  | 18.7 µM (active) |  |  |
| Cn1cncc1[C@@](N)(c1ccc(Cl)cc1)c1ccc2c(c1)c(-c1cccc(Cl)c1)cc(=O)n2C |  | 1.66 µM (active) | 11.8 µM (active) | 18.7 µM (active) | 18.7 µM (active) | 8.57 µM (active) | 18.7 µM (active) | 5.9 µM (active) |  | 7.69 µM (active) | 23.5 µM (active) |  | 21.7 µM (active) | 21.7 µM (active) | 16.6 µM (active) | 23.5 µM (active) | 14.8 µM (active) | 20.9 µM (active) |
| Cc1cc(Nc2cc(N3CCN(C)CC3)nc(Sc3ccc(NC(=O)C4CC4)cc3)n2)n[nH]1 | 0.93 µM (active) | 0.418 µM (active) | 0.935 µM (active) |  | inactive | 21.5 µM (active) | 20.9 µM (active) | 0.105 µM (active) | 16.6 µM (active) | 6.85 µM (active) | 18.7 µM (active) | inactive | inactive | 21.7 µM (active) | 18.7 µM (active) | 11.8 µM (active) |  |  |
| COc1cc2ncn(-c3cc(OCc4ccccc4C(F)(F)F)c(C(N)=O)s3)c2cc1OC |  | 0.469 µM (active) | 4.69 µM (active) | 23.5 µM (active) | 10.5 µM (active) | 24.1 µM (active) |  |  |  | 1.22 µM (active) | 7.43 µM (active) |  | 19.3 µM (active) | 21.7 µM (active) | 1.66 µM (active) | 0.469 µM (active) | 0.372 µM (active) | 0.662 µM (active) |
| c1cc(-c2cnn3cc(-c4ccc(OCCN5CCCCC5)cc4)cnc23)ccn1 |  | 9.35 µM (active) | 23.5 µM (active) | inactive |  | 21.5 µM (active) | 3.72 µM (active) | 9.35 µM (active) | 20.9 µM (active) | 9.68 µM (active) | 18.7 µM (active) |  | 17.2 µM (active) | 24.3 µM (active) | 18.7 µM (active) | 4.69 µM (active) | 18.7 µM (active) | 16.6 µM (active) |
| COc1cc2c(cc1-c1c(C)noc1C)ncc1[nH]c(=O)n([C@H](C)c3ccccn3)c12 |  | 1.18 µM (active) | 16.6 µM (active) | 18.7 µM (active) |  | 21.5 µM (active) | 11.8 µM (active) | 5.9 µM (active) |  | 0.485 µM (active) | 1.87 µM (active) | 16.6 µM (active) | 17.2 µM (active) | 19.3 µM (active) | 4.69 µM (active) | 4.69 µM (active) | 18.7 µM (active) | 16.6 µM (active) |
| CC(C)(C)NC(=O)[C@H]1CN(Cc2cccnc2)CCN1C[C@@H](O)C[C@@H](Cc1ccccc1)C(=O)N[C@H]1c2ccccc2C[C@H]1O | inactive | 0.118 µM (active) |  | inactive | 18.7 µM (active) | 15.2 µM (active) | 1.05 µM (active) |  |  | 19.3 µM (active) |  |  |  |  |  |  |  |  |
| O=C(c1ccc(Nc2nccc(-c3cc4ccccc4s3)n2)cc1)N1CCC(N2CCCC2)CC1 |  | 5.26 µM (active) | 23.5 µM (active) |  | 16.6 µM (active) | 19.2 µM (active) | 11.8 µM (active) | 11.8 µM (active) |  | 7.69 µM (active) | 18.7 µM (active) |  | 24.3 µM (active) | 27.3 µM (active) |  | 7.43 µM (active) | 23.5 µM (active) | 13.2 µM (active) |
